Screening results from PubChem BioAssay.
Sampled rows, rich in hits. Any-hit rate of the full collection: about 19%.
KB-3-1 cytotox = kills parental KB-3-1 adenocarcinoma cells; KB-3-1 viability, CellTiter-Glo ATP luminescence, 72 h; Potency, µM (titrated, usually from 46.1 µM), hits mostly cytotoxic; AID 1347075; actives 1.4% (n = 400,000); also: nearly all actives have a fitted effect of over 60% in size
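Cytotoxicity measured as CellTiter-Glo luminescence after 72 h at 37 C. Compound titrations were pinned onto drug-naive KB-3-1 parental adenocarcinoma cells grown in DMEM with 10% FBS, and normalized data fitted to concentration-response curves.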
KB-V1 cytotox = KB-V1 MDR subline cytotoxicity. KB-V1 MDR cells viability, CellTiter-Glo, 72 h. Potency, µM (titrated, usually from 46.1 µM), usual class: cytotoxic. actives 3.4% (n = 400,000). AID 1347076; also: nearly all actives have a fitted effect of over 60% in size
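KB-V1, DMEM (no phenol red) + 10% FBS; cpd pin-transferred, titration series; 72 h, 37 degrees C; CellTiter-Glo, luminescence. Data normalized, curve-fit.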
HT1080NT lethal = kills 2HG-producing HT-1080-NT fibrosarcoma cells; AID 686970; actives 1.6% (n = 360,000); Potency, µM (highest dose often 46.1 µM), for inactives: at the highest dose activity, negative = less viability, usual class: cytotoxic; HT-1080-NT fibrosarcoma viability, CellTiter-Glo ATP luminescence, 48 h;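 also: NT is the 2HG producing partner of a matched IDH1 knockdown line; 0% = DMSO-treated cells and -100% = media-only wells without cells; nearly all actives have a fitted effect of over 55% in size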
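A 48-hour cytotoxicity screen used HT-1080-NT cells plated 2 hours before compound delivery. ATP-based CellTiter-Glo luminescence measured viability, normalized to DMSO and no-cell controls.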
HT1080 IDH1KD tx = kills HT-1080 cells with IDH1 knockdown. actives 2% (n = 360,000). AID 686971. HT-1080 IDH1 knockdown viability, ATP luminescence, 48 h. Potency, µM (series often up to 46.1 µM), for inactives: top-dose activity, negative = toxicity, usual class: cytotoxic;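 also: 0% = DMSO wells and -100% = cell-free medium wells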
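Cytotoxicity counter-line: IDH1KD HT-1080, 48 h, CellTiter-Glo. Curves classed by r2, magnitude and activity.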
TDP1 cell CPT = growth inhibition of DT40 Tdp1-/-;hTDP1 cells with camptothecin (screen for TDP1 inhibitors) | actives 12% (n = 420,000) | chicken DT40 Tdp1-/-;hTDP1 cells + 20 nM CPT, ATP luminescence, 48 h | Potency, µM (series often up to 46.2 µM), for the others: at the highest dose activity change, negative = growth inhibition, hits mostly inhibitors; also: nearly all actives have a fitted effect of over 55% in size
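Chicken DT40 Tdp1-/- cells stably complemented with human TDP1 were seeded at 400 cells/well in medium containing 20 nM camptothecin, exposed to pin-transferred compounds, and grown at 37 °C for at least 48 hr. Viability was read as ATP luminescence.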
TDP1 cell noCPT = qHTS for Inhibitors of human tyrosyl-DNA phosphodiesterase 1 (TDP1): qHTS in cells in absence of CPT; DT40 Tdp1-/- hTDP1 cells, no CPT, ATP luminescence, 48 h; Potency, µM (top dose mostly 46.2 µM), for the others: at the top dose activity change, negative = growth inhibition, actives largely listed as inhibitors; actives 15% (n = 420,000); AID 686978, 2013; also: nearly all actives have a fitted effect of over 55% in size
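Camptothecin absent (DMSO only). Human TDP1-complemented DT40 knockout cells, 400 cells/well, 37 °C for minimum 48 hr; ATP measured via CellTiter-Glo, 30 min dark incubation, luminescence.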
Active calls of the source: *; i = inactive; ? = inconclusive; . = no result given. Calls follow the shape of the dose curve; as a rule, active = well fitted curve in the direction sought with a large enough effect; inconclusive = small, poorly fitted or top-dose-only effect, or another doubt; inactive = no such curve, though single readings can be large; an effect the other way counts as inactive or inconclusive. Unless noted, % is scaled to controls: 0 for no effect and ±100 for the full control effect; potency is read from the fitted curve at half-maximal effect.

SMILES | KB-3-1 cytotox | KB-V1 cytotox | HT1080NT lethal | HT1080 IDH1KD tx | TDP1 cell CPT | TDP1 cell noCPT
Cc1cc(/C=C(\C#N)C(=O)Nc2ccccc2F)c(C)[nH]1 | i | i | 7% | 6% | 5% | 6%
COc1ccc(CN2CCN(Cc3csc(C(C)=O)c3)CC2CCO)c(C)c1C (stereo not given) | i | i | ? | ? | -10% | 10µM*
CC(=O)c1nn(-c2ccccc2)cc1C(=O)c1cccc(Br)c1 | i | i | -6% | -1% | -28% | -19%
Cc1ccc(N2C(=O)c3cccc4c([N+](=O)[O-])ccc(c34)C2=O)c2cccnc12 | 0.065µM* | ? | ? | ? | 0.82µM* | 0.73µM*
c1ccc(OCCNc2ccn3nc(-c4ccccc4)cc3n2)cc1 | i | i | -8% | -4% | ? | ?
COc1ccc(NC(=O)C2CCCN(c3ncnc4onc(-c5ccc(F)cc5)c34)C2)cc1 (stereo not given) | i | i | 0% | 7% | ? | ?
COc1ccc(C(=O)Nc2c(N)nc(SCC(=O)NCC3CCCO3)[nH]c2=O)cc1 (stereo not given) | i | i | 9% | 21% | 11% | 8%
O=C(NC1CCCC1)c1ccc(CSc2nc3cccnc3n2Cc2ccccc2F)cc1 | i | i | . | . | ? | 21µM*
CCN(CC)S(=O)(=O)c1ccc(N2CCCCC2)c(C(=O)Nc2ccccc2N2CCOCC2)c1 | ? | ? | 15% | 4% | 10µM* | 9.2µM*
Cc1ccc(C)c(N2CCN(C(=O)c3ccc(CS(=O)(=O)c4ccccc4C)o3)CC2)c1 | ? | ? | ? | 10µM* | 18µM* | 18µM*
Cn1cc(C(=O)[C@@H]2CCc3nc[nH]c3C2)c2ccccc21 | . | . | . | . | -11% | -19%
COc1cccc(NC(=O)Nc2nnc(COCCO)s2)c1 | i | i | 20% | 6% | ? | ?
COc1ccc(OC)c(NC(=O)c2cc(-c3ccc(F)cc3OC(C)C)n[nH]2)c1 | i | i | -5% | -16% | 16µM* | 21µM*
CC(C)(C)CC(C)(C)N=C1Nc2ccc(Cl)cc2N[C@]12C[C@H]1CCCC(=O)N3CC[C@@H](C2)[C@@H]13 | ? | 21µM* | . | . | ? | ?
COc1ccc(NC(=O)CC2C(=O)N(c3ccc(F)cc3)C(=O)N2CCc2sccc2C)cc1 (stereo not given) | i | i | . | . | ? | ?
CCCCn1cnc2c([nH]c3ccccc32)c1=O | i | i | -4% | -8% | 1% | -19%
COc1ccc(-n2c(SCC(=O)Nc3ccc([N+](=O)[O-])cc3OC)nc3ccccc32)cc1 | i | i | -2% | 0% | -23% | ?
CCC(=O)N[C@H]1CC[C@@H](CCn2cc(C3CC3)nn2)O[C@@H]1CO | i | i | 14% | 22% | 0% | 11%
Cc1ccc2c(CC(=O)Nc3cccc(C(F)(F)F)c3)coc2c1 | i | i | . | . | 16µM* | ?
